Results taken from PubChem BioAssay (NCI).
About 83,000 compounds went through this panel and 20% of them were active in at least one assay; those are over-represented in the sample as a whole.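 Single-dose data. Exposure time 48 hours. Values below 10 considered active.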 Calls of active or inactive are those of the source.

Key:
Test in all cases: NCI-60 one-dose screen, 48 h (100 = growth as untreated, 0 = no growth, -100 = all killed)
Details in all cases: 10 µM unless noted
HCT-15 colon = tested on: HCT-15 colon
HT29 colon = tested on: HT29 colon
SNB-75 CNS = tested on: SNB-75 CNS
SNB-19 CNS = tested on: SNB-19 CNS
U251 CNS = tested on: U251 CNS
PC-3 prostate = tested on: PC-3 prostate
SK-MEL-5 melanoma = tested on: SK-MEL-5 melanoma
UACC-62 melanoma = tested on: UACC-62 melanoma
LOX IMVI melanoma = tested on: LOX IMVI melanoma
SK-MEL-28 melanoma = tested on: SK-MEL-28 melanoma

Measured: growth

O=C(Nc1ccccc1)C(CCCCN1C(=O)c2ccccc2C1=O)N1C(=O)c2ccccc2C1=O (stereo not given)
inactive: HCT-15 colon 102% | HT29 colon 107% | SNB-75 CNS 88.5% | SNB-19 CNS 101% | U251 CNS 102% | PC-3 prostate 98.5% | SK-MEL-5 melanoma 101% | UACC-62 melanoma 98.9% | LOX IMVI melanoma 101% | SK-MEL-28 melanoma 107%

COc1ccc(Nc2ncnc3c2sc2nc(C)cc(C)c23)cc1
inactive: HCT-15 colon 96% | HT29 colon 105% | SNB-75 CNS 74.4% | SNB-19 CNS 99.2% | U251 CNS 103% | PC-3 prostate 92.7% | SK-MEL-5 melanoma 99.8% | UACC-62 melanoma 100% | LOX IMVI melanoma 96.7% | SK-MEL-28 melanoma 105%

O=C1OC(c2ccc(-c3ccccc3)cc2)=C/C1=C/c1c(Cl)cccc1Cl
inactive: HCT-15 colon 83.7% | HT29 colon 101% | SNB-75 CNS 85.1% | SNB-19 CNS 105% | U251 CNS 102% | PC-3 prostate 91.8% | SK-MEL-5 melanoma 101% | UACC-62 melanoma 85.5% | LOX IMVI melanoma 103% | SK-MEL-28 melanoma 101%

CC(CN1CCN(C)CC1)CN1c2ccccc2Sc2ccc(C(F)(F)F)cc21 (stereo not given)
active: HCT-15 colon 6.79% | HT29 colon -49.9% | U251 CNS 1% | SK-MEL-5 melanoma -82.7% | UACC-62 melanoma -40.4% | LOX IMVI melanoma -2.88%
inactive: SNB-75 CNS 45.5% | SNB-19 CNS 63.1% | PC-3 prostate 31.3% | SK-MEL-28 melanoma 22.4%

C/C(=N\OC(=O)Nc1cccc(Cl)c1)c1ccccc1
inactive: HCT-15 colon 94.2% | HT29 colon 94.4% | SNB-75 CNS 80.4% | SNB-19 CNS 106% | U251 CNS 93.5% | PC-3 prostate 94% | SK-MEL-5 melanoma 94.8% | UACC-62 melanoma 93.7% | LOX IMVI melanoma 110% | SK-MEL-28 melanoma 95.2%

Cc1cc(NC(=O)C2c3ccccc3C(=O)N(CC(C)C)C2c2cccs2)no1 (stereo not given)
inactive: SNB-75 CNS 61.4% | SNB-19 CNS 81.9% | U251 CNS 21.2% | SK-MEL-5 melanoma 14.2%
active: HCT-15 colon 7.04% | HT29 colon -29.4% | PC-3 prostate 9.17% | UACC-62 melanoma -84.5% | LOX IMVI melanoma -85.3% | SK-MEL-28 melanoma -86.8%

CCN(CC)CCCC(C)N/C(c1cccc(OC)c1)=c1\c(=O)[nH]n(-c2c3ccccc3nc3ccccc23)c(=O)\c1=C(/NC(C)CCCN(CC)CC)c1cccc(OC)c1 (stereo not given)
inactive: SNB-19 CNS 13%
active: HCT-15 colon 2.74% | HT29 colon -68% | SNB-75 CNS -22.5% | U251 CNS -73% | PC-3 prostate -57.7% | SK-MEL-5 melanoma -98.9% | UACC-62 melanoma -77.9% | LOX IMVI melanoma -66.1% | SK-MEL-28 melanoma -96%

[O-]/[N+](=C\c1ccccc1)CC1(O)CCCCC1
inactive: HCT-15 colon 98.4% | HT29 colon 102% | SNB-75 CNS 81.1% | SNB-19 CNS 99.4% | U251 CNS 97.6% | PC-3 prostate 108% | SK-MEL-5 melanoma 105% | UACC-62 melanoma 102% | LOX IMVI melanoma 101% | SK-MEL-28 melanoma 106%

COc1ccc(C(=O)c2cc(C)c(OC)c(C)c2)cc1OC(=O)CCl
inactive: HCT-15 colon 13.1% | HT29 colon 13.3% | SNB-75 CNS 69.8% | SNB-19 CNS 30.8% | PC-3 prostate 25.9% | UACC-62 melanoma 41.8% | LOX IMVI melanoma 18.9% | SK-MEL-28 melanoma 57.5%
active: U251 CNS 6.71% | SK-MEL-5 melanoma -18.4%

O=C(NNC(=S)Nc1ccccc1)c1ccc(Nc2ncnc3c2cnn3-c2cccc(Br)c2)cc1
inactive: HCT-15 colon 110% | HT29 colon 105% | SNB-75 CNS 80% | SNB-19 CNS 101% | U251 CNS 114% | PC-3 prostate 93.5% | SK-MEL-5 melanoma 100% | UACC-62 melanoma 94.6% | LOX IMVI melanoma 97.3% | SK-MEL-28 melanoma 110%

COc1ccc2[nH]c(O)c(/C=c3/ccc4c(c3)N=C(c3ccc(C(F)(F)F)cc3)N=4)c2c1
inactive: HCT-15 colon 53.9% | HT29 colon 80% | SNB-75 CNS 60.7% | SNB-19 CNS 81.4% | U251 CNS 51.6% | PC-3 prostate 43.1% | SK-MEL-5 melanoma 79.1% | UACC-62 melanoma 86% | LOX IMVI melanoma 58.2% | SK-MEL-28 melanoma 83.9%

CCc1ccc(-c2ccc(NC3CCCCCC3)nn2)cc1S(N)(=O)=O
inactive: HCT-15 colon 96.4% | HT29 colon 91.3% | SNB-75 CNS 97.2% | SNB-19 CNS 103% | U251 CNS 95.8% | PC-3 prostate 94.4% | SK-MEL-5 melanoma 98.5% | UACC-62 melanoma 97.8% | LOX IMVI melanoma 100% | SK-MEL-28 melanoma 105%

N#Cc1ccc(NC(=O)Nc2nc3ccc(OC(F)(F)F)cc3s2)cc1
inactive: SNB-19 CNS 15.1% | SK-MEL-28 melanoma 19.3%
active: HCT-15 colon 0.568% | HT29 colon -3.66% | SNB-75 CNS -8.15% | U251 CNS 4.34% | PC-3 prostate 2.88% | SK-MEL-5 melanoma -53.3% | UACC-62 melanoma 2.82% | LOX IMVI melanoma 1.35%

O=C(NC1CC1)c1ccc(-c2nc3ccc4[nH]ncc4c3c3c2CCCC3)cc1
inactive: HCT-15 colon 29% | HT29 colon 35.2% | SNB-19 CNS 65.3% | U251 CNS 34.5% | PC-3 prostate 43.1% | SK-MEL-5 melanoma 55.2% | UACC-62 melanoma 28.8% | LOX IMVI melanoma 38.7% | SK-MEL-28 melanoma 47.4%
active: SNB-75 CNS -5.58%

O=C(/C=C/c1cn(-c2ccccc2)nc1-c1cccc(Nc2ccnc3cc(Cl)ccc23)c1)c1ccc2c(c1)OCO2
inactive: HCT-15 colon 91.9% | HT29 colon 114% | SNB-75 CNS 101% | SNB-19 CNS 104% | U251 CNS 89.1% | PC-3 prostate 96.6% | SK-MEL-5 melanoma 85.3% | UACC-62 melanoma 104% | LOX IMVI melanoma 94.1% | SK-MEL-28 melanoma 82.7%

COc1ccc(Nc2ncccc2C(=O)NCc2cn(Cc3cc(OC)cc(OC)c3)nn2)cc1
inactive: HCT-15 colon 104% | HT29 colon 97.8% | SNB-75 CNS 81.7% | SNB-19 CNS 106% | U251 CNS 98.6% | PC-3 prostate 90.9% | SK-MEL-5 melanoma 97.6% | UACC-62 melanoma 97.1% | LOX IMVI melanoma 96.5% | SK-MEL-28 melanoma 113%

CCOc1cccc(/C=N/NC(=O)c2ccc(Nc3ccnc(C(F)(F)F)c3)cc2)c1O
inactive: HCT-15 colon 19.1% | HT29 colon 49.3% | SNB-75 CNS 20.6% | SNB-19 CNS 20% | U251 CNS 15.9% | PC-3 prostate 50.8% | SK-MEL-28 melanoma 19.2%
active: SK-MEL-5 melanoma -54.3% | UACC-62 melanoma -6.19% | LOX IMVI melanoma 2.5%

COc1ccc(/C=C2\Cc3c(Br)cccc3C2=O)c(OC)c1
inactive: HCT-15 colon 51.1% | HT29 colon 64.4% | SNB-75 CNS 70.7% | SNB-19 CNS 53.3% | U251 CNS 55.6% | PC-3 prostate 81.1% | SK-MEL-5 melanoma 47.9% | UACC-62 melanoma 38.9% | LOX IMVI melanoma 59.9% | SK-MEL-28 melanoma 64.3%

CC(=O)O[C@H]1[C@H](CC#CC#CC[C@@H]2C[C@]3(C)[C@H]4CC=C5[C@H]6[C@@H](C)[C@H](C)CC[C@]6(C(=O)NCCCCCCCCN)CC[C@@]5(C)[C@]4(C)CC[C@H]3C(C)(C)[C@H]2OC(C)=O)C[C@]2(C)[C@H]3CC=C4[C@H]5[C@@H](C)[C@H](C)CC[C@]5(C(=O)NCCCCCCCCN)CC[C@@]4(C)[C@]3(C)CC[C@H]2C1(C)C
inactive: HCT-15 colon 108% | HT29 colon 98.2% | SNB-75 CNS 94.7% | SNB-19 CNS 107% | U251 CNS 98.2% | PC-3 prostate 92.8% | SK-MEL-5 melanoma 105% | UACC-62 melanoma 112% | LOX IMVI melanoma 96.9% | SK-MEL-28 melanoma 124%

CCOC(C)(c1ccc(Cl)cc1)C1CCNCC1 (stereo not given)
inactive: HCT-15 colon 94.8% | HT29 colon 85.2% | SNB-75 CNS 82.2% | SNB-19 CNS 101% | U251 CNS 92.4% | PC-3 prostate 82.6% | SK-MEL-5 melanoma 102% | UACC-62 melanoma 101% | LOX IMVI melanoma 65.2% | SK-MEL-28 melanoma 109%

Oc1ccc(-c2cnc(-c3ccccc3)[nH]2)c(O)c1
inactive: HCT-15 colon 107% | HT29 colon 120% | SNB-75 CNS 94.2% | SNB-19 CNS 98% | U251 CNS 110% | PC-3 prostate 100% | SK-MEL-5 melanoma 105% | UACC-62 melanoma 85.6% | LOX IMVI melanoma 105% | SK-MEL-28 melanoma 105%

CC(C)NC(=O)OCC#CCOC(=O)NC(C)C
inactive: HCT-15 colon 108% | HT29 colon 104% | SNB-75 CNS 89.5% | SNB-19 CNS 97.5% | U251 CNS 99.5% | PC-3 prostate 97% | SK-MEL-5 melanoma 106% | UACC-62 melanoma 99.6% | LOX IMVI melanoma 104% | SK-MEL-28 melanoma 104%

CC1CN(CCCOC(=O)Nc2ccc(Cl)cc2)CCN1C(C)(C)C (stereo not given)
inactive: HCT-15 colon 114% | HT29 colon 104% | SNB-75 CNS 114% | SNB-19 CNS 98.1% | U251 CNS 108% | PC-3 prostate 90% | SK-MEL-5 melanoma 97.6% | UACC-62 melanoma 84.8% | LOX IMVI melanoma 91.9% | SK-MEL-28 melanoma 106%

C=C(C)c1ccc(/C=N/NC(N)=S)cc1
inactive: HCT-15 colon 96% | HT29 colon 86.1% | SNB-75 CNS 104% | SNB-19 CNS 97.3% | U251 CNS 93.9% | PC-3 prostate 100% | SK-MEL-5 melanoma 95.1% | UACC-62 melanoma 88.9% | LOX IMVI melanoma 97.4% | SK-MEL-28 melanoma 109%
